Only some compounds are listed: those with a hit (about 0.95% of all), similar ones and a draw of the others.
LmPK inhibitor: blocks Leishmania mexicana pyruvate kinase activity; Q27686; purified LmPK, Kinase-Glo ATP luminescence, 1 h; Potency, µM (titrated, usually from 57.5 µM), without a hit: at the highest dose activity change, negative = inhibition, actives largely listed as inhibitors; 290,000 tested, 0.37% active
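Kinase-Glo luminescence read after 1 h RT reaction of 0.1 nM LmPK with 0.5 mM PEP and 0.1 mM ADP. Activity scaled between uninhibited and enzyme-free controls.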
RE007 growth inh: less growth of the S. pombe RE007 Vpr strain; S. pombe RE007 Vpr strain, BacTiter-Glo ATP luminescence, 24 h; 360,000 tested, 0.21% active; Potency, µM (titrated, usually from 92.2 µM), for the others: top-dose activity change, negative = less growth, usual class: inhibitors; active = well fitted falling curve with a large enough effect; inconclusive = small, poorly fitted or top-dose-only effect; inactive = no such curve, though single readings can be large or run the other way; note: nearly all actives have a fitted effect of over 50% in size
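Fission yeast RE007 carrying one integrated HIV-1 vpr copy, seeded at OD 0.01 in PMG+AL medium with 23 nL pinned compound. Grown 24 h at 30 degrees; viability read by BacTiter-Glo luminescence after 5 min.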
TbPYK inhibitor: T. brucei pyruvate kinase inhibition. 410,000 tested, 0.12% active. Q57TT1. TbPYK enzyme, Kinase-Glo Plus ATP luminescence, 45 min. AID 624173. Potency, µM (titrated, usually from 76.8 µM), for inactives: at the highest dose activity, negative = inhibition, usual class: inhibitors; note: nearly all actives have a fitted effect of over 50% in size
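In this concentration-response screen, enzyme-free wells defined baseline while DMSO plates tracked drift. Each reaction combined TbPYK, substrate, compound and 130 uM ADP for 45 min at room temperature. Kinase-Glo Plus luminescence gave the signal.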
Giardia FBPA inh-1: Giardia lamblia aldolase inhibition | 290,000 tested, 0.71% active | Potency, µM (highest dose often 59.6 µM), inactives show top-dose activity, negative = inhibition, usual class: inhibitors | AID 2451 | A8B2U2 | purified Giardia FBPA; note: nearly all actives have a fitted effect of over 55% in size
Target sequence (A8B2U2 whole entry, looked up): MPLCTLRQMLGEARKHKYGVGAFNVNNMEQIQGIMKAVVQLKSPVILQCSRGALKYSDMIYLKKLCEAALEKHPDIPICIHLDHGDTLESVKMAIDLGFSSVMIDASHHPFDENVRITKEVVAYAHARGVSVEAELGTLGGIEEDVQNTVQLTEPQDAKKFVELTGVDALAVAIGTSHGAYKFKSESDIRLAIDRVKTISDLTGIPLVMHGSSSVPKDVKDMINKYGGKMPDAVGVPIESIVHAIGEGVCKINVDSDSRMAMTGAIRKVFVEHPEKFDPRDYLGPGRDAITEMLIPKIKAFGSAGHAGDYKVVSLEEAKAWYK
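Giardia FBPA (40 nM reagent) was preincubated 10 min at RT with compound (up to 57.5 uM final), then substrate plus GAPDH/TPI/NAD/arsenate coupling system with diaphorase/resazurin was added; resorufin fluorescence (525/598 nm) was read after 20 min.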
Giardia growth: inhibitors of Giardia lamblia growth | shares compounds with Giardia FBPA inh-1 | Giardia lamblia trophozoite growth inhibition | Potency, µM (doses to about 57.5 µM), for inactives: at the top dose activity change, negative = inhibition, hits mostly inhibitors | 1,500 tested, 5% active | AID 2785;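 note: trophozoites exposed to compound for 48 h at 37 °C; nearly all actives have a fitted effect of over 70% in size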
Mammal cell tox: mammalian cytotoxicity of Giardia aldolase inhibitor hits. Potency, µM (highest dose often 57.5 µM), without a hit: at the top dose viability change, negative = toxicity, hits mostly inhibitors. 1,500 tested, 4% active. mammalian cell viability counter-screen, qHTS. AID 2786. shares compounds with Giardia FBPA inh-1;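 note: Chinese hamster ovary cells used as mammalian cytotoxicity surrogate; viability measured as cellular ATP by luminescence; compound exposure lasted 48 h before reading; nearly all actives have a fitted effect of over 60% in size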
Giardia FBPA inh-2: confirmation of Giardia fructose-bisphosphate aldolase inhibitors. AID 2787. purified Giardia aldolase enzyme activity, qHTS. Potency, µM (top dose mostly 57.5 µM), inactives show top-dose activity change, negative = inhibition, usual class: inhibitors. 1,500 tested, 5% active. shares compounds with Giardia FBPA inh-1; note: nearly all actives have a fitted effect of over 45% in size
Rabbit aldolase: rabbit FBP aldolase inhibition by Giardia aldolase hits. shares compounds with Giardia FBPA inh-1. Rabbit muscle FBPA enzyme inhibition, selectivity counter-screen. Potency, µM (series often up to 57.5 µM), for the others: at the top dose activity, negative = inhibition, actives largely listed as inhibitors. 1,500 tested, 4% active. AID 2794; note: nearly all actives have a fitted effect of over 60% in size
GAPDH counter: GAPDH inhibition flagged for Giardia aldolase hits | shares compounds with Giardia FBPA inh-1 | GAPDH coupling enzyme counterscreen, biochemical, qHTS | Potency, µM (highest dose often 57.5 µM), inactives show at the top dose activity change, negative = inhibition, actives largely listed as inhibitors | 1,500 tested, 6% active | AID 2795; note: nearly all actives have a fitted effect of over 55% in size
An asterisk follows results filed as active; ? = inconclusive; / = no result given; ! = not active in a repeat; [ ] = another dose, or the depositor's remark. Unless noted, calls come from the whole dose curve; as a rule, active = well fitted curve in the direction sought with a large enough effect; inconclusive = small, poorly fitted or top-dose-only effect, or another doubt; inactive = no such curve, though single readings can be large; an effect the other way counts as inactive or inconclusive. % is set by controls: 0 for no effect and ±100 for the full control effect; potency is the fitted concentration of half-maximal effect.

SMILES	LmPK inhibitor	RE007 growth inh	TbPYK inhibitor	Giardia FBPA inh-1	Giardia growth	Mammal cell tox	Giardia FBPA inh-2	Rabbit aldolase	GAPDH counter
COc1ccc(OCC(=O)NCCNC(=O)c2ccccn2)cc1	-7%	-8%	10%	8%	/	/	/	/	/
O=C1CCC[C@@H](C(C(=O)OCc2ccccc2)C(=O)OCc2ccccc2)C1	/	/	/	-3%[12.9 µM]	/	/	/	/	/
CCSC1=NC2(CCN(C(=O)NC3CCCCC3)CC2)N=C1c1ccc(Cl)cc1	/	/	2%	/	/	/	/	/	/
Cc1ccccc1C(=O)Nc1nnc(-c2cccnc2)o1	10%[11.5 µM]	9%	-5%	16µM*	?	6%	7%	0%	7%
CC1CN(S(=O)(=O)c2ccc(C(=O)Nc3nnc(-c4ccco4)o3)cc2)CC(C)O1 (stereo unspecified)	2%	5%	-8%	18µM*	-8%	20%	21%	13%	7%
S=c1[nH]nc(-c2cccnc2)n1-c1ccccc1	-25%	-9%	?	-23%	/	/	/	/	/
COC(=O)c1cc(OC)c(OC)cc1NC(=S)NC(=O)c1ccco1	1%	-3%	-9%	13µM*	18%	-16%	0%	3%	14%
O=C(NC1CCCCCC1)c1ccc[nH]c1=S	0%	?	7%	16µM*	?	4%	9%	2%	18%
COc1cc(Cl)ccc1NC(=S)N(CCN1CCOCC1)C1CCN(C(C)=O)CC1	3%	-3%	-6%	18µM*	-7%[10.4 µM]	4%	6%	1%	5%
CSc1cccc(NC(=S)N2CCC(N(C)C3CCCCC3C)CC2)c1 (stereo unspecified)	2%	-6%	-4%	6%	/	/	/	/	/
CCCn1cnc2c(=S)nc(N)[nH]c21	2%	35%	?	4.5µM*	2%[38.3 µM]	-2%	?	2%	-15%
COc1cccc(Cn2c(=O)c(-c3cccs3)nc3cnc(OCc4ccccc4)nc32)c1	/	/	/	7%	/	/	/	/	/
CCCN1CCN(CC(=O)Nc2nnc(C)s2)CC1	0%	16%	-3%	7.9µM*	26%	1%	-2%	13%	4%
COc1ccc2c(c1OC)C(=O)N(c1nc(SC)n[nH]1)C2=O	-9%	-4%	-3%	16µM*	19%	6%	-2%	2%	-18%
Cc1ccccc1C[C@H](C(=O)O)N1C(=O)c2ccc(C(=O)O)cc2C1=O	/	/	/	5%	/	/	/	/	/
O=C(Cc1ccccc1)N1CCN(CCCc2ccccc2)CC1	-9%	-9%	6%	25µM*	50%	1%	-2%	8%	7%
C=CCC1(O)CCC2C3CCC4=CC(=O)CCC4=C3C=CC21C (stereo unspecified)	/	/	-16%	/	/	/	/	/	/
CC1(C)CC(=O)C(C(c2ccc(F)cc2)C2C(=O)CC(C)(C)CC2=O)C(=O)C1	0%	-5%	1%	0%	/	/	/	/	/
O=C(Nc1nnc(-c2ccco2)o1)c1ccc(S(=O)(=O)N2CCCC2)cc1	1%[11.5 µM]	16%	6%	5µM*	0%[10.4 µM]	-6%	11%	12%	-15%
Cc1ccccc1C(=O)n1nc(-c2cccnc2)nc1NCc1ccc(F)cc1	/	/	2%	/	/	/	/	/	/
CC(=O)Oc1ccc(/C=N/NC2=NS(=O)(=O)c3ccccc32)cc1	-2%	-7%	-3%	7.9µM*	-26%	1%	10%	1%	12%
O=S(=O)(NNc1nccc(C(F)(F)F)n1)c1cccc(Cl)c1Cl	-4%	0%	-9%	16µM*	23%	-2%	?	?	?
Cc1snc2sc(C(=O)c3ccc(F)cc3)c(N)c12	-4%	-6%	-2%	6.3µM*	3%[38.3 µM]	-24%	40µM*	?	?
Cn1c(=O)c2c([nH]c(=S)n2Cc2ccc(Cl)cc2)n(C)c1=O	?	9%	3.5µM*	8.9µM*	-1%[38.3 µM]	-19%	-5%	-11%	-2%
N#C/C(=C(/O)CCl)c1nc2c(s1)CCc1ccccc1-2	3%	3%	-6%	14µM*	?	-11%	?	?	-22%
Cc1c(/C=N\NC(=O)c2ccc(F)cc2)cnn1C	-2%	4%	-11%	-2%	/	/	/	/	/
OCC1(CCc2ccccc2)CCN(Cc2ccccc2Cl)CC1	0%	-16%	-7%	1%	/	/	/	/	/
CCOc1ccc(OCC)c(NC(=O)CN2CCN(CC)CC2)c1	-10%	1%	1%	-3%	/	/	/	/	/

High-throughput results deposited in PubChem by National Center for Advancing Translational Sciences (NCATS).
